Inconclusive results are not listed. Calls of active or inactive are those of the source. Calls come from the whole dose curve.
Assay: Validation screen for inhibitors of Lassa infection (AID 463096)
Conditions: Lassa virus infection, cell-based; series mostly up to 46.1 µM

SMILES	outcome
CC(C)NCC(O)c1cc(O)cc(O)c1 (centres undefined)	inactive
C[C@]12CCC(=O)C=C1CC[C@@H]1[C@@H]2CC[C@]2(C)C(=O)CC[C@@H]12	inactive
CC(=O)N1CCN(c2ccc(OC[C@H]3CO[C@](Cn4ccnc4)(c4ccc(Cl)cc4Cl)O3)cc2)CC1	inactive
CCN(CC)CCNC(=O)c1cc(S(C)(=O)=O)ccc1OC	inactive
CC(=O)OC(C)C[N+](C)(C)C (centres undefined)	inactive
CO/N=C(\C(=O)N[C@@H]1C(=O)N2C(C(=O)O)=C(COC(C)=O)CS[C@H]12)c1csc(N)n1 (stereo in doubt)	inactive
COc1ccc2[nH]cc(CCNC(C)=O)c2c1	inactive
CCn1cc(C(=O)O)c(=O)c2cc(F)c(N3CCNC(C)C3)c(F)c21 (centres undefined)	inactive
CCOC(=O)C1=C(C)NC(C)=C(C(=O)OC)C1c1cccc([N+](=O)[O-])c1 (centres undefined)	inactive
CC(C)NCC(O)c1ccc(NS(C)(=O)=O)cc1 (centres undefined)	inactive
C[C@](N)(Cc1ccc(O)cc1)C(=O)O	inactive
CC(=O)OCC1=C(C(=O)O)N2C(=O)[C@@H](NC(=O)Cc3cccs3)[C@H]2SC1	inactive
CO[C@@]1(NC(=O)CSCC#N)C(=O)N2C(C(=O)O)=C(CSc3nnnn3C)CS[C@@H]21	inactive
CC(=O)c1ccc(S(=O)(=O)NC(=O)NC2CCCCC2)cc1	inactive
CC(=O)Oc1cc(C(C)C)c(OCCN(C)C)cc1C	inactive
CN1CCN(CC(=O)N2c3ccccc3C(=O)Nc3cccnc32)CC1	inactive
CN=C(NC#N)NCCSCc1nc[nH]c1C	inactive

SMILES	outcome
NC(=O)c1ncn([C@@H]2O[C@H](CO)[C@@H](O)[C@H]2O)c1O	inactive
C[C@]12CCC(=O)C=C1CC[C@@H]1[C@@H]2[C@@H](O)C[C@@]2(C)[C@H]1CC[C@]2(O)C(=O)COC(=O)CCC(=O)O	inactive
C[C@H]1O[C@@H](n2cc(F)c(=O)[nH]c2=O)[C@H](O)[C@@H]1O	inactive
CN1C(C(=O)Nc2ccccn2)=C(O)c2ccccc2S1(=O)=O	inactive
NC(=O)c1cnccn1	inactive
CC(C)NNC(=O)c1ccncc1	inactive
CN(C)CCOC(=O)COc1ccc(Cl)cc1	inactive
Cc1cnc(NC(=O)C2=C(O)c3ccccc3S(=O)(=O)N2C)s1	inactive
CC(C)C(=O)c1c(C(C)C)nn2ccccc12	inactive
CNCC(O)c1ccc(O)c(O)c1 (centres undefined)	inactive
Nc1ccc(S(=O)(=O)Nc2ccnn2-c2ccccc2)cc1	inactive
FC(F)(F)c1ccccc1-n1ccnc1	inactive
CCN(Cc1ccncc1)C(=O)C(CO)c1ccccc1 (centres undefined)	inactive
COCCOC(=O)C1=C(C)NC(C)=C(C(=O)OC(C)C)C1c1cccc([N+](=O)[O-])c1 (centres undefined)	inactive
CCN(CC)C(=O)c1ccc(O)c(OC)c1	inactive
CN=C(NC#N)Nc1ccc(C2=NNC(=O)CC2C)cc1 (centres undefined)	inactive
CC(C)(C)NCC(O)c1cc(O)cc(O)c1 (centres undefined)	inactive

— PubChem BioAssay (NCATS)
